Assay results as given in PubChem BioAssay AID2314 (National Center for Advancing Translational Sciences (NCATS), 2010).
Where “and” joins values, the source holds several entries; their conditions need not be identical. Identical values can stand only once. Screen size: about 300,000 compounds; about 37,000 (12%) were called active. No stated cut-off is given here; in the data, active means max response mostly above about 13% (no sharp cut-off); inactive means mostly below about 14%. Shown is part of a subset that was picked to be rich in actives. Some structures have more than one record in an assay (separate samples or runs), and their calls can disagree.

test: Cycloheximide Counterscreen for Small Molecule Inhibitors of Shiga Toxin; settings: cell reporter, cycloheximide protein synthesis inhibition counterscreen; stronger effect = higher value; further: read at 38.3 µM for the half of the compounds with a filed dose; 0% is about no effect

SMILES | max response
Cc1ccc(Nc2c(F)c(F)c(F)c(F)c2C(=O)O)c(C)c1 | -3.03% (inactive)
Cc1cc(OC(=O)c2ccc(OC(C)C)cc2)c([N+](=O)[O-])c(=O)[nH]1 | 10.8% (inactive)
O=C(c1ccc(F)cc1)n1cc(C(=S)N2CCOCC2)c2ccccc21 | 7.24% (inactive)
CC(C)(C)c1ccc(C(=O)NCc2nnc(SCC(=O)N3CCCc4ccccc43)n2-c2ccccc2)cc1 | -1.48% (inactive)
O=C(Nc1cccnc1)c1ccc2c(c1)OCO2 | 19.3% (active)
O=C(NCCCN1CCOCC1)c1cnn2c(-c3ccccc3)cc(-c3ccccc3)nc12 | -2.91% (inactive)
CCOc1cc(-c2cc(-c3ccc(NC(C)=O)cc3)nc(N)c2C#N)ccc1O | -3.59% (inactive)
COc1ccc(CN2CCc3nc(Nc4ccccc4)ncc3C2)c(OC)c1OC | 12.2% (inactive)
O=c1oc2cc(O)ccc2cc1-c1ccc(F)cc1 | 43.3% (active)
CCOC(=O)C1CCN(S(=O)(=O)c2ccc3c(c2)N(C)C(=O)CC(=O)N3C)CC1 | -2.95% (inactive)
Cc1ccc(CS(=O)Cc2ccc(C(=O)N3CCOCC3)o2)cc1 (stereo unspecified) | 0.901% (inactive)
NC(=O)C1CCN(C(=O)c2ccc3c(=O)n(Cc4cccc(Br)c4)c(=S)[nH]c3c2)CC1 | -3.9% (inactive)
O=C(O)c1cccc(N=NN2CCCCCC2)c1 | 69.7% (active)
COC(=O)Cc1ccc(NC(=S)NCc2ccco2)cc1 | 10.2% (inactive)
O=C(C(=O)N1CCc2ccccc2C1)c1c[nH]c2ccccc12 | 10.7% (inactive)
COCCCNC(=O)/C=C/c1ccc(OCc2c(F)cccc2Cl)cc1 | -7.84% (inactive)
COc1cc(C2C(N3C(=O)c4ccccc4C3=O)C(=O)N2c2ccc(C)c(C)c2)cc(OC)c1OC (stereo unspecified) | -1.4% (inactive)
Fc1cc(F)c2nc(Nc3nc4c(F)cccc4s3)sc2c1 | 13.2% (active)
O=C(O)c1cc(S(=O)(=O)N(Cc2ccccc2)c2cccc(C(F)(F)F)c2)ccc1Cl | -2.82% (inactive)
CCOc1cc(N2CCOCC2)c(OCC)cc1NC(=O)c1cc(C)nc2ccccc12 | -1.57% (inactive)
CCC(C(=O)OC)n1cnc2c(oc3ccccc32)c1=O (stereo unspecified) | -2.56% (inactive)
CCCCc1cc(=O)oc2c(C)c(OCC(=O)N3CCC(C(N)=O)CC3)ccc12 | -2.86% (inactive)
OCCN1CCN(C(=S)c2ccc(-c3ccccc3)cc2)CC1 | -2.28% (inactive)

SMILES | max response
O=C(CSc1nc(C2CC2)nc2ccccc12)Nc1cccc(O)c1 | -1.26% (inactive)
O=C(COc1ccc2c3c(c(=O)oc2c1)CCCC3)NCC(O)c1ccccc1 (stereo unspecified) | -1.36% (inactive)
CCc1nn(CCCC(=O)Nc2ccc(C)c(C)c2)c(=O)c2cc3occc3n12 | 0.415% (inactive)
OC(COc1ccc(F)cc1Cl)CN1CCc2ccccc2C1 (stereo unspecified) | -2.68% (inactive)
COc1ccc(C(CCN2CCOCC2)c2c(OC)cc(OC)c3c2OC(=O)CC3c2ccc(OC)cc2)cc1 (stereo unspecified) | 3.67% (inactive)
CCn1c(COc2ccccc2)nnc1SCC(=O)Nc1ccc2c(c1)OCCO2 | 8.26% (inactive)
Cc1cccn2c(CN(C)C3CCCc4ccccc43)c(C(=O)N3CCOCC3)nc12 (stereo unspecified) | -3.53% (inactive)
CN(C(=O)c1ccno1)c1nnc(-c2cccnc2)s1 | 7.05% (inactive)
C=CCOc1ccc(C(=O)Nc2ccccc2C(=O)N2CCCC2)cc1 | -1.61% (inactive)
NC(=O)Nc1cccc(C(F)(F)F)c1 | 0.977% (inactive)
O=C(/C=C/NCc1ccc(F)cc1)c1ccccc1 | 53.1% (active)
O=C(CC1Nc2ccccc2NC1=O)Nc1ccccc1 (stereo unspecified) | 31% (active)
O=C(Nc1ccccc1)c1cccnc1Nc1ccccc1 | 15% (inactive)
O=c1[nH]c(N2CCOCC2)nc2ccccc12 | -4.42% (inactive)
NS(=O)(=O)c1ccc2nc(NC(=O)CS(=O)(=O)c3ccc(F)cc3)sc2c1 | 1.51% (inactive)
CONC(=O)c1cc(OCC(F)(F)F)ccc1OCC(F)(F)F | -3.39% (inactive)
CC(C)c1cc(C(=O)N/N=C/c2ccoc2)c(O)c(C(C)C)c1 | 6.52% (inactive)
CCOC(=O)c1c(/N=C/C2C(=O)CC(C)(C)CC2=O)sc(C)c1C | -5.69% (inactive)
CCS(=O)(=O)c1cc([N+](=O)[O-])c(Sc2ccccc2N)s1 | 52.5% (active)
CC(=O)Oc1ccccc1C1=NN(C(C)=O)C(c2ccccc2)C1 (stereo unspecified) | 9.57% (inactive)
CN1CCN(S(=O)(=O)c2ccc(NC(=O)c3ccco3)cc2)CC1 | 12% (inactive)
O=[N+]([O-])C(=c1ccc2c(c1)N1C3=C(CCCC3)CC3CCCCC31N=2)[N+](=O)[O-] (stereo unspecified) | 6.06% (inactive)
CCOC(=O)c1ccc(NNC(C)=O)c([N+](=O)[O-])c1 | 16.3% (inactive)

SMILES | max response
O=C(COc1ccc2oc3c(c2c1)CCCC3)Nc1ccccn1 | 28.6% (active)
Cc1nn(-c2ccccc2)c(Cl)c1C(=O)Nc1ccccc1 | 24.4% (active)
Cc1cnc(C(=O)OCC(=O)N2CCc3ccccc32)cn1 | 9.5% (inactive)
Fc1ccc(-c2nnc(CSc3nnc(-c4ccc5c(c4)OCO5)o3)o2)cc1 | 26% (active)
Cc1cc(C)cc(NC(=O)C2CCN(c3nc(C)cc(C)n3)CC2)c1 | -2.08% (inactive)
O=Cc1c(N2CCN(c3cccc(Cl)c3)CC2)nc2ccccn2c1=O | 3.1% (inactive)
COc1cccc(NC(=O)c2ccccc2SC)c1 | 2.56% (inactive)
C=CCn1c(CCNC(=O)c2cccs2)n[nH]c1=S | 2.82% (inactive)
CC(C)CC(=O)Nc1ccc(Cc2ccncc2)cc1 | -2.52% (inactive)
COc1ccc(NC(=O)NNC(=O)COc2cc(C)c(Cl)c(C)c2)c(OC)c1 | 0.264% (inactive)
COc1ccc(CNC(=O)c2ccc3oc(C(C)C)nc3c2)cc1 | 43.8% (active)
CC1=C(C(=O)NC2CC(C)(C)Cc3c2cnn3-c2ccc(C)cc2)OCCO1 (stereo unspecified) | 10.7% (inactive)
CCc1nn(CC(=O)N2CCN(CC)CC2)c(=O)c2cccn12 | -0.288% (inactive)
CN1CCN(CCCCOc2ccccc2-c2ccccc2)CC1 | -2.52% (inactive)
COc1ccc2[nH]cc(/C=C(/C#N)S(=O)(=O)c3ccccc3)c2c1 | -3.42% (inactive)
COc1ccc(C2/C=C\CN(S(=O)(=O)c3cccs3)CC(=O)N2Cc2ccc(F)cc2)cc1 (stereo unspecified) | 8.73% (inactive) and 13.8% (active)
CC(=O)/C(=N\Nc1ccc(Cl)cc1Cl)Sc1cccc2cccnc12 | 19.1% (active)
Cn1c(=O)[nH]c(=O)c2c1nc(Br)n2CCCCSc1nc2ccccc2o1 | -4.25% (inactive)
COc1cc(C(=O)NC2CCN(Cc3ccccc3)CC2)cc(Cl)c1OC(C)C | -3.58% (inactive)
NC(=O)c1ccccc1NC(=O)c1ccccc1F | 14.9% (inactive)
Cc1ccc(-c2cc(C(=O)N/N=C/C=C/c3ccccc3)n[nH]2)o1 | -1.74% (inactive)
COc1cc(/C(=C/c2ccccc2)c2ccccc2)c2c(c1)oc1ccccc12 | -1.79% (inactive)
N#Cc1cccc(NC(=O)CN2CCCCCC2)c1 | 4.22% (inactive)

SMILES | max response
COc1cccc(C(=O)NNC(=O)c2ccccc2Br)c1 | -3.22% (inactive)
Cc1[nH][nH]c(=O)c1C(c1ccc2c(c1)OCO2)c1c(C)[nH][nH]c1=O | -0.172% (inactive)
COc1ccc(N2CCN(C(=O)/C(C#N)=C/c3ccccc3)CC2)cc1 | 14.2% (active)
CC(C)(C)C1CCC(=NNC(=O)c2ccc(Br)o2)CC1 (stereo unspecified) | 35.2% (active)
COc1ccc(N(C(=O)CNC(=O)c2ccco2)C(C(=O)NCC2CCCO2)c2ccccc2)cc1Cl (stereo unspecified) | -3.36% (inactive)
CCOc1cccc(/C=C/c2ccc3ccccc3n2)c1OC(C)=O | 25.2% (active)
O=C(COc1cccc(Cl)c1)NCc1ccccc1 | 7.99% (inactive)
COc1ccc(C(=O)NNC(=S)NC(=O)c2ccccc2)cc1 | 8.67% (inactive)
O=C(CCCN1C(=O)/C(=C/c2cccs2)SC1=S)Nc1ccc(O)cc1 | 8.82% (inactive)
Cc1nc([N+](=O)[O-])nn1C12CC3CC(CC(Br)(C3)C1)C2 | 15.4% (inactive)
CC(C)C[C@H](NC(=O)C1CCC(CNC(=O)[C@@H]2CCCN2C(=O)OC(C)(C)C)CC1)C(=O)O (stereo partly specified) | 0.405% (inactive)
CN(CC(=O)Nc1ccc(F)cc1)C(=O)c1ccc(-c2ccc(Cl)cc2)o1 | 10.2% (inactive)
COc1ccccc1OCCOc1ccc(/C=N/n2cnnc2)cc1 | -5.27% (inactive)
Cc1nc2ccc(NC(=O)C(F)(F)F)cc2o1 | 1.37% (inactive)
C=C(C)C1CC=C(C)C(O)C1 (stereo unspecified) | 7.86% (inactive)
Cc1cc(=O)cc(C)n1-c1ccc(Cl)c(Cl)c1 | -2.09% (inactive)
O=C(N/N=C/c1ccco1)c1ccc(C(=O)N/N=C/c2ccco2)o1 | 11.6% (inactive)
COCCn1c(SCC(=O)N2CCCCCC2)nc2c(c1=O)SCC2 | 4.66% (inactive)
COc1ccc(C(=O)/C=C/c2cccnc2)c(OC)c1 | 8.73% (inactive)
CSc1ncccc1C(=O)Nc1nc2ccc(F)cc2s1 | 53.4% (active)
Cc1cccc(OCCC(=O)Nc2ccccc2C(N)=O)c1 | 12.6% (inactive)
CCOC(=O)c1ccc(-n2c(CCC(=O)O)ccc2-c2ccccc2)cc1 | -3.35% (inactive)
